{
  "source": "the supplement of paper PMC10338343",
  "note": "± gives the standard deviation.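 Note: 1 nM active piRISC with 0.1 nM target library at 33 °C single turnover.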",
  "data": [
    {"tested_on": "MILI (PIWIL2) piRISC loaded with L1MC piRNA (26 nt)", "assay": "pre-steady-state target cleavage rate (min^-1); guide: L1MC piRNA 5'p-UAACUAAAUACUAUGCAAGCUGUAGG; MIWI and MILI are mouse PIWI proteins and EfPiwi is from a freshwater sponge; tags in brackets are library labels; higher = faster piRNA-guided slicing of the target", "conditions": "auxiliary factor: 500 nM mouse GTSF1", "outline": "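The pre-steady-state cleavage rate was derived from a burst-and-steady-state fit of Cleave-'n-Seq data. For these assays, 1 nM active affinity-purified piRISC loaded with a single synthetic guide was mixed with […] a transcribed, DNA-blocked target RNA library in HEPES–potassium acetate buffer at 33 °C, with or without 500 nM GTSF1 partner protein, for 0–8 or 0–960 min. Sequencing counts of uncleaved targets were normalised to depth and to weakly complementary targets, and k3 was capped at 0.0001 min^-1 after three trials were pooled.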", "values": [
      {"sequence": "UCCUCCUAGUCCUUGCAUAGUAUUUUCAAA", "pre-steady-state target cleavage rate": "0.0344 ± 0.013"},
      {"sequence": "UCCUGGAUGAGCUUGCAUUCUAUUUAGUUA", "pre-steady-state target cleavage rate": "0.0348 ± 0.0092"},
      {"sequence": "UCCUGGAUCAGCUUGCAUAGUAUUAGUUA", "pre-steady-state target cleavage rate": "0.141 ± 0.018"},
      {"sequence": "UCCUGGAUGUCCUUGCUAUGUAUUUAGUUA", "pre-steady-state target cleavage rate": "0.00552 ± 0.0044"},
      {"sequence": "UCCUGGAACAGCUUGCAUACUAUUUAGAAA", "pre-steady-state target cleavage rate": "0.0271 ± 0.011"},
      {"sequence": "UCCUGCUACUCGUUGCAUAGUAUUUUCAAA", "pre-steady-state target cleavage rate": "0.0428 ± 0.014"},
      {"sequence": "UCCUGGAUGUCGAAGCAUAGUAUUAUAGUUA", "pre-steady-state target cleavage rate": "0.0614 ± 0.014"},
      {"sequence": "UCCUGGAUGUCGUUGCAUAGUAUAUAGUAA", "pre-steady-state target cleavage rate": "0.0526 ± 0.018"},
      {"sequence": "UCCUGGAACAGCUAGCAUAGUAUUUACUUA", "pre-steady-state target cleavage rate": "0.0669 ± 0.016"},
      {"sequence": "UCCUGGUACAGCUUGCAAAGUAUUUAGAUA", "pre-steady-state target cleavage rate": "0.118 ± 0.021"},
      {"sequence": "UCCUGGAUGAGCUAGCAUAGUAUUUACAAA", "pre-steady-state target cleavage rate": "0.0471 ± 0.015"},
      {"sequence": "UCCUGGAUCAGCUUGCAUAGUUUUAGUUA", "pre-steady-state target cleavage rate": "0.00374 ± 0.0036"},
      {"sequence": "UCCUGGAUGAGCUUGGAUAGAAUUUAGUUA", "pre-steady-state target cleavage rate": "0.0131 ± 0.0067"},
      {"sequence": "UCCUGGAUGUCCUUGCAAUCUAUUUAGUUA", "pre-steady-state target cleavage rate": "0.00463 ± 0.0037"},
      {"sequence": "UCCUGGUACAGCAUGCAUAGUAUUUACAAA", "pre-steady-state target cleavage rate": "0.127 ± 0.033"},
      {"sequence": "UCCUCCUACUCCUUGCAUAGUAUUUUCAAA", "pre-steady-state target cleavage rate": "0.0534 ± 0.015"},
      {"sequence": "UCCUGGAUGUCGUUGCAUAGUAUUUAAUUA", "pre-steady-state target cleavage rate": "0.0359 ± 0.013"},
      {"sequence": "UCCUGGAUGAGCUUGCAAAGUAUUUAGAUA", "pre-steady-state target cleavage rate": "0.117 ± 0.022"},
      {"sequence": "UCCUCCUACAGCUUGCAUGAGUAUUUAGUUA", "pre-steady-state target cleavage rate": "0.011 ± 0.0056"},
      {"sequence": "UCCUGGAUGACGAUGCAUAGUAUUUAGAAA", "pre-steady-state target cleavage rate": "0.139 ± 0.035"},
      {"sequence": "UCCUGCAACAGCUUGCAUAGUAUUUACUUA", "pre-steady-state target cleavage rate": "0.122 ± 0.012"},
      {"sequence": "UCCUGGAUCAGCUUGCAUAGUAAAUUCAAA", "pre-steady-state target cleavage rate": "0.0136 ± 0.0055"},
      {"sequence": "UCCUGGAUGAGCAUGCAUAGUAUUUUGUUA", "pre-steady-state target cleavage rate": "0.115 ± 0.025"},
      {"sequence": "UCCUGCUACAGCUUGCAUUGUAUUUUCAAA", "pre-steady-state target cleavage rate": "0.0201 ± 0.0084"},
      {"sequence": "UCCUGGUAGAGCUUCCAUAGUAUUUAGUUA", "pre-steady-state target cleavage rate": "0.0967 ± 0.033"},
      {"sequence": "UCCUGGAACAGCUUGCAUAGUAUUUCAGUUA", "pre-steady-state target cleavage rate": "0.131 ± 0.028"},
      {"sequence": "UCCUGGAUCACCUUGCAUAGAAUUUAGUUA", "pre-steady-state target cleavage rate": "0.017 ± 0.0097"},
      {"sequence": "UCCUGGAUGUCGAAGCAUAGUAUGUAGUUA", "pre-steady-state target cleavage rate": "0.0113 ± 0.0045"},
      {"sequence": "UCCUGGAUCAGCUUGCAUAGUAUAUAGAAA", "pre-steady-state target cleavage rate": "0.115 ± 0.03"},
      {"sequence": "UCCUGGAUCAGCUUGCAUUCUAUUUAGUUA", "pre-steady-state target cleavage rate": "0.0266 ± 0.0066"},
      {"sequence": "UCCUGGAUGUCCUUGCAUAGUAUUUAUUA", "pre-steady-state target cleavage rate": "0.0219 ± 0.0073"},
      {"sequence": "UCCUCCUACAGCUUGCAUACAUUUUAGUUA", "pre-steady-state target cleavage rate": "0.00509 ± 0.0039"},
      {"sequence": "UCCUGCUACAGCUUGCAUAGUAUAUACUUA", "pre-steady-state target cleavage rate": "0.0361 ± 0.011"}
    ]}
  ]
}
